ASM inhibitor – inhibitors of human secretory acid sphingomyelinase. placental ASM, HMU-PC fluorogenic substrate, 60 min. Potency, µM (doses to about 57.5 µM), for the others: at the top dose activity change, negative = inhibition, most hits filed as inhibitors. actives 0.006% (n = 340,000); further: potency means the concentration at half of the fitted maximal effect
Target sequence (P17405 47-631 limits assumed): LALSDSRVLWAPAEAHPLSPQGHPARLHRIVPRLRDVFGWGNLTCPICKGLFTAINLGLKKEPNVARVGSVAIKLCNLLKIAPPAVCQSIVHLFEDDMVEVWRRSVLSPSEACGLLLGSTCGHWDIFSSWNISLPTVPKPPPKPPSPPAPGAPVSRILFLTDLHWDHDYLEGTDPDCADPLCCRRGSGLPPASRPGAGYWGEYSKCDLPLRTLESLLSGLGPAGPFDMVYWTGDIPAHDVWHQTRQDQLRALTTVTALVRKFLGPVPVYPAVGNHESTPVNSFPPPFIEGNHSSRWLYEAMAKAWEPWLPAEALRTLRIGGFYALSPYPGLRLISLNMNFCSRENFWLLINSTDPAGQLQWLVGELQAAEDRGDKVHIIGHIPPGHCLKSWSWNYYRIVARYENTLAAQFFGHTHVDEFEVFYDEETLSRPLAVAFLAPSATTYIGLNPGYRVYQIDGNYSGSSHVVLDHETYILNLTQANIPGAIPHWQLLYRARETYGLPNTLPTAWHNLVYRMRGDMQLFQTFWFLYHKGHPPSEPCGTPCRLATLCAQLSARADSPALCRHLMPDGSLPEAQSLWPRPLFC
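qHTS format. ASM enzyme prepared from human placenta hydrolyses the fluorogenic substrate HMU-PC0 (9 uM final) over 60 min at 37 °C after a 10 min compound preincubation.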
IL-1B inflam inh – inhibitors of inflammasome signaling (IL-1 beta secretion); THP-1 LPS/ATP IL-1B secretion, AlphaLISA, 16 h; stronger effect = lower value; activity change, % at 57.5 µM; actives 4.7% (n = 360,000); in the data active means activity change below about -50%; inconclusive means mostly about -30% to -49%; further: on the % scale 0 is the no-effect control and ±100 the full control effect
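Secreted IL-1B measured by AlphaLISA bead assay after 16 h compound exposure of THP-1 cells; compounds (final up to 57.5 uM) added 1 h before LPS (250 ng/mL) and ATP (1.25 mM) stimulation; lower signal means less secretion.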
TGFb SMAD3 inh – TGF-b pathway inhibition. actives 1.2% (n = 410,000). Potency, µM (top dose mostly 46.1 µM), inactives show top-dose activity, negative = inhibition, most hits filed as inhibitors. HepG2 CAGA-GFP TGF-b/SMAD3 reporter, GFP fluorescence, 18 h; TGF-beta stimulated, 500 pg/mL final; further: potency means the concentration at half of the fitted maximal effect; on the % scale 0 is the no-effect control and ±100 the full control effect; nearly all actives have a fitted effect of over 65% in size
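HEPG2 CAGA-GFP reporter cells (1000/well, DMEM with 1% FBS) received compounds, then recombinant TGF-beta at 500 pg/mL final for 18 hours at 37 degrees C. Per-cell GFP summed per well was normalised to unstimulated and stimulated DMSO controls before curve fitting.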
HepG2 tox – HepG2 cytotoxicity, counter-screen for TGF-b inhibitors; actives 0.76% (n = 410,000); HepG2 CAGA-GFP viability, ATP luminescence, 18 h; Potency, µM (titrated, usually from 46.1 µM), for inactives: at the highest dose activity change, negative = cytotoxicity, hits mostly cytotoxic; AID 588856; further: potency means the concentration at half of the fitted maximal effect
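CellTiter-Glo luminescence gave cytotoxicity after 18 hours at 37 degrees C. The cells were HepG2 CAGA-GFP in 1% FBS DMEM, stimulated with 500 pg/mL TGF-beta after compound addition. %Activity was normalised to no-cell wells (complete cell-killing) and DMSO (no toxicity), and curves were fitted and classified.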
TDP1 cell noCPT – qHTS for Inhibitors of human tyrosyl-DNA phosphodiesterase 1 (TDP1): qHTS in cells in absence of CPT; Potency, µM (highest dose often 46.2 µM), for the others: at the top dose activity change, negative = growth inhibition, usual class: inhibitors; actives 15% (n = 420,000); AID 686978, 2013; DT40 Tdp1-/- hTDP1 cells, no CPT, ATP luminescence, 48 h; further: potency means the concentration at half of the fitted maximal effect; on the % scale 0 is the no-effect control and ±100 the full control effect; nearly all actives have a fitted effect of over 55% in size
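Compound effects on proliferation are scored in DT40 Tdp1-/-;hTDP1 cells in the absence of CPT. ATP levels (CellTiter-Glo luminescence) are recorded after a ≥48 hr, 37 °C incubation.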
DT40 TDP1 CPT – DT40-hTDP1 cell growth loss with CPT | chicken DT40 Tdp1-/-;hTDP1 cells + 20 nM CPT, ATP luminescence, 48 h | Potency, µM (series often up to 46.2 µM), inactives show at the top dose activity change, negative = growth inhibition, usual class: inhibitors | actives 12% (n = 420,000) | AID 686979; further: potency means the concentration at half of the fitted maximal effect; on the % scale 0 is the no-effect control and ±100 the full control effect; nearly all actives have a fitted effect of over 55% in size
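Cell growth measured by CellTiter-Glo luminescence after a minimum 48 h, 37 C compound exposure with 20 nM CPT in Tdp1-knockout DT40 cells stably expressing hTDP1, seeded 400/well; qHTS titration format.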
Numbers without * were called inactive; ! = not confirmed by another sample. A selection: hits, their analogues and other compounds. The true share with any hit is near 19%. Unless noted, the call rests on the fitted dose curve; in most records, active means well fitted curve in the direction sought with a large enough effect; inconclusive means small, poorly fitted or top-dose-only effect, or another doubt; inactive means no such curve, though single readings can be large; an effect the other way counts as inactive or inconclusive.

Screening N/C(=N\OC(=O)COc1ccc2ccccc2c1)c1ccccn1 returned ASM inhibitor -8%, IL-1B inflam inh -58*, TGFb SMAD3 inh 13%, HepG2 tox -16%, TDP1 cell noCPT -10% and DT40 TDP1 CPT -1%.
`CCn1nc(C)c(Br)c1C(=O)Sc1ccccc1Cl` gave ASM inhibitor -4%, IL-1B inflam inh -28, TGFb SMAD3 inh inconclusive, HepG2 tox -49%, TDP1 cell noCPT 4.6µM* and DT40 TDP1 CPT 3.7µM*.
`COc1ccc(CCNC(=O)c2cc3c(=O)n4cccc(C)c4nc3n(Cc3ccco3)c2=N)cc1OC` gave ASM inhibitor 239%, IL-1B inflam inh 10, TGFb SMAD3 inh -10%, HepG2 tox -12%, TDP1 cell noCPT 26µM* and DT40 TDP1 CPT inconclusive.
Screening CCCCCc1cc(=O)oc2c(C(CCN(CC)CC)c3ccc(OC)cc3)c(OC)cc(OC)c12 (stereo not given) returned ASM inhibitor -2%, IL-1B inflam inh inconclusive, TGFb SMAD3 inh inconclusive, HepG2 tox -101%, TDP1 cell noCPT inconclusive and DT40 TDP1 CPT 15µM*.
For O=C(NC1CCCCCC1)C1CCC(CNS(=O)(=O)c2ccc(Br)s2)CC1 (stereo not given) the results were ASM inhibitor 0%, IL-1B inflam inh 23, TGFb SMAD3 inh -19%, HepG2 tox -7%, TDP1 cell noCPT inconclusive and DT40 TDP1 CPT -6%.
Screening CCOC(=O)C(C(=O)N(C)Cc1ccccc1)C1CCCCC1 (stereo not given) returned ASM inhibitor 1%, IL-1B inflam inh -9, TGFb SMAD3 inh 1%, HepG2 tox 0%, TDP1 cell noCPT inconclusive and DT40 TDP1 CPT inconclusive.
Screening NC(=O)C1CCN(c2nc(-c3ccccc3)nc3c2oc2ccccc23)CC1 returned ASM inhibitor -1%, IL-1B inflam inh -71*, TGFb SMAD3 inh 7%, HepG2 tox -4%, TDP1 cell noCPT inconclusive and DT40 TDP1 CPT inconclusive.
Cc1c(NC(=S)NC(=O)c2ccc(-c3ccc(Cl)cc3)o2)cccc1C(=O)O was read as ASM inhibitor -2%, IL-1B inflam inh 26, TGFb SMAD3 inh 19%, HepG2 tox 2%, TDP1 cell noCPT 5% and DT40 TDP1 CPT 3%.
Screening CS(=O)(=O)N1CCN(c2ccccc2NC(=O)c2cccc3ccccc23)CC1 returned ASM inhibitor -4%, IL-1B inflam inh -8, TGFb SMAD3 inh -16%, HepG2 tox -6%, TDP1 cell noCPT -13% and DT40 TDP1 CPT 0%.
For N#CC(=Cc1ccncc1)c1ccccc1 the results were ASM inhibitor -1%, IL-1B inflam inh -74*, TGFb SMAD3 inh -24%, HepG2 tox -28%, TDP1 cell noCPT -28% and DT40 TDP1 CPT 2%.
COc1ccc(N2CCN(C(=O)C3(S(=O)(=O)c4ccc(C)cc4)CC3)CC2)cc1 was read as ASM inhibitor -4%, IL-1B inflam inh 3, TGFb SMAD3 inh -4%, HepG2 tox 0%, TDP1 cell noCPT -27% and DT40 TDP1 CPT inconclusive.
Screening CCOc1cc(/C=C2\CCCC(C(=O)C(F)(F)F)=C2O)ccc1O returned ASM inhibitor -24%, IL-1B inflam inh inconclusive, TGFb SMAD3 inh -19%, HepG2 tox -47%, TDP1 cell noCPT 23µM* and DT40 TDP1 CPT 23µM*.
`COc1cccc(CNc2nc3cc(-c4cccc(OC)c4)sc3c(=O)n2C)c1` gave IL-1B inflam inh 38, TGFb SMAD3 inh -4%, HepG2 tox -5%, TDP1 cell noCPT inconclusive and DT40 TDP1 CPT inconclusive.
For CCCOc1ccc2c(=O)c(-c3cc(C(=O)OC)oc3C)c(C)oc2c1 the results were ASM inhibitor 11%, IL-1B inflam inh inconclusive, TGFb SMAD3 inh inconclusive, HepG2 tox -27%, TDP1 cell noCPT 18µM* and DT40 TDP1 CPT 13µM*.

Screening data: PubChem BioAssay, National Center for Advancing Translational Sciences (NCATS)
